Test [1] in a line: small molecules captured by biotinylated probe aFSTL3 – biochemical, small-molecule microarray, fluorescence 635/667, stem cell growth factor project, primary screen (AID 1064).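 Also: measures binding of the biotinylated anti-FSTL3 antibody to printed compounds.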 Particulars: higher = more signal.
Test [2] is described as follows: binders from COS7 lysate, DM2A8 probe, primary screen, torsin A project, cell lysate, small-molecule microarray, fluorescence 635/667 (AID 1065). The settings on record: higher = more signal, COS7 lysate expressing mutant human TOR1A.
A short description of test [3]: small molecules captured by biotinylated probe aFGF2 – biochemical, small-molecule microarray, fluorescence 635/667, stem cell growth factor project, primary screen (AID 1067).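 Also: measures binding of biotinylated aFGF2 protein to printed compounds on slides; z-score merges feature fluorescence and signal-to-noise across triplicate slides.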 Particulars: higher = more signal.
The nature of test [4]: small molecules captured by biotinylated probe aFGF10 – biochemical, small-molecule microarray, fluorescence 635/667, stem cell growth factor project, primary screen (AID 1071).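 Also: score merges 667 nm spot intensity and signal to noise from triplicate slides.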 Particulars: higher = more signal.
Test [5] concerns the target Neurogenic locus notch homolog protein 2 (Homo sapiens) (UniProt Q04721). The test can be described thus: small molecules binding Notch2 protein – biochemical, small-molecule microarray, 635 nm fluorescence, stem cell growth factors, primary screen (AID 1073). Particulars: higher = more signal.
Test [6] deals with Pro-neuregulin-1, membrane-bound isoform (Homo sapiens) (UniProt Q02297). Briefly: small molecules binding neuregulin-1 protein – biochemical, small-molecule microarray, fluorescence 635/667, psychiatric disease protein project, primary screen (AID 1075).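 Also: score combines 667 nm spot fluorescence with signal to noise.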 Particulars: NRG1 binding, 635 nm fluorescence, higher = more signal.
The subject of test [7] is Neuregulin-1 EGF-like domain. The test can be described thus: small molecules binding NRG1 EGF domain – biochemical, small-molecule microarray, 635 nm fluorescence, primary screen (AID 1081).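 Also: binding of the protein to compounds printed on small-molecule microarray slides.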 Particulars: higher = more signal.
Test [8] can be described thus: FRG1 expression reporter modulators in myotubes – cell-based, C2C12 myotubes, firefly/Renilla luciferase, luminescence, FRG1 inhibition for FSHD, primary screen (AID 1084). Particulars: FRG1 promoter luciferase, higher = more signal, called active from +8 up or from −8 down.
Test [9] is described as follows: small molecules captured by biotinylated probe aFST – biochemical, small-molecule microarray, fluorescence 635/667, stem cell growth factor project, primary screen (AID 1086).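 Also: score merges 667 nm fluorescence with signal-to-noise of each printed compound spot.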 The settings on record: higher = more signal.
Test [10] is described as follows: binders of probe aHhip on microarray, primary screen, stem cell growth factor project, biochemical, small-molecule microarray, fluorescence 635/667 (AID 1087).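 Also: score merges spot fluorescence at 667nm with spot signal to noise ratio.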 The settings on record: higher = more signal.
For test [11], the system named is PRMT1 (protein arginine N-methyltransferase 1). The test can be described thus: small molecules binding arginine methyltransferase PRMT1 – biochemical, small-molecule microarray, 635 nm fluorescence, primary screen (AID 1088).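 Also: binding of Prmt1 protein to compounds spotted on small-molecule microarray slides.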 Particulars: higher = more signal.
Test [12] can be described thus: growth effects on S. cerevisiae YJM789 – YJM789 clinical isolate, OD600, 24 h, basal, primary screen (AID 1089).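 Also: growth of clinical yeast isolate S. cerevisiae YJM 789 seeded 1000 cells per well; test concentration not given here.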 The settings on record: higher = more signal, called active from +8 up or from −8 down.
Test [13] in a line: S. pombe growth modifiers, basal conditions – strain 972, OD600, 24 h, no modulator, primary screen (AID 1090).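 Also: basal condition with compound alone and no growth modifier present; test concentration not given here.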 Particulars: S. pombe 972 growth, higher = more signal, called active from +8 up or from −8 down.
The nature of test [14]: budding yeast growth modifiers under rapamycin – strain BY4716, OD600, 96 h, primary screen (AID 1091). Also: test concentration not given here. The settings on record: S. cerevisiae BY4716 + rapamycin, higher = more signal, called active from +8 up or from −8 down.
Test [15] has as its target Torsin-1A-interacting protein 2 (Homo sapiens) (UniProt Q8NFQ8). The test can be described thus: small molecules binding lysate-expressed LULL1 – cell lysate, human LULL1 lysate, 635/667 nm fluorescence, primary screen (AID 1092).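 Also: score merges per-feature 667 nm fluorescence with signal-to-noise.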 Particulars: small-molecule microarray, hLULL1 lysate binding, 635 nm fluorescence; higher = more signal.
Test [16] in a line: optical density change of DRC41 E. coli – strain DRC41, OD650, 24 h, E. coli filamentation project, primary screen (AID 1093).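 Also: MC1000 strain lacking acrAB efflux and sulA so SOS filamentation is blocked; test concentration not given here.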 The settings on record: E. coli DRC41 growth, higher = more signal, called active from +8 up or from −8 down.
A short description of test [17]: probe aLefty2 binding to arrayed compounds – biochemical, biotinylated probe, 635/667 nm fluorescence, primary screen (AID 1094).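 Also: score merges spot fluorescence near 667 nm with spot signal-to-noise ratio.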 Particulars: small-molecule microarray, higher = more signal.
Test [18] relates to Noggin (protein binding on small-molecule microarray). The test can be described thus: small molecules binding Noggin protein – biochemical, 635/667 nm fluorescence, primary screen (AID 1095).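 Also: score merges 667 nm feature fluorescence with signal to noise over triplicate slides.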 Particulars: 635 nm fluorescence, higher = more signal.
The target in test [19] is Neurogenic locus notch homolog protein 3 (Homo sapiens) (UniProt Q9UM47). The test can be described thus: small molecules binding NOTCH3 protein – biochemical, 635/667 nm fluorescence, primary screen (AID 1096). The settings on record: small-molecule microarray, 635 nm fluorescence, higher = more signal.
Test [20] is described as follows: probe aEGFR binding to arrayed compounds – biochemical, biotinylated probe, 635/667 nm fluorescence, primary screen (AID 1097).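 Also: probe is a biotinylated anti-EGFR antibody binding compounds printed on slides; score combines fluorescence near 667 nm and signal to noise of each spot.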 The settings on record: small-molecule microarray, higher = more signal.

Active and inactive are the calls of the source.

Neurogenic locus notch homolog protein 2 (Homo sapiens), sequence (Q04721 whole entry, looked up, canonical isoform): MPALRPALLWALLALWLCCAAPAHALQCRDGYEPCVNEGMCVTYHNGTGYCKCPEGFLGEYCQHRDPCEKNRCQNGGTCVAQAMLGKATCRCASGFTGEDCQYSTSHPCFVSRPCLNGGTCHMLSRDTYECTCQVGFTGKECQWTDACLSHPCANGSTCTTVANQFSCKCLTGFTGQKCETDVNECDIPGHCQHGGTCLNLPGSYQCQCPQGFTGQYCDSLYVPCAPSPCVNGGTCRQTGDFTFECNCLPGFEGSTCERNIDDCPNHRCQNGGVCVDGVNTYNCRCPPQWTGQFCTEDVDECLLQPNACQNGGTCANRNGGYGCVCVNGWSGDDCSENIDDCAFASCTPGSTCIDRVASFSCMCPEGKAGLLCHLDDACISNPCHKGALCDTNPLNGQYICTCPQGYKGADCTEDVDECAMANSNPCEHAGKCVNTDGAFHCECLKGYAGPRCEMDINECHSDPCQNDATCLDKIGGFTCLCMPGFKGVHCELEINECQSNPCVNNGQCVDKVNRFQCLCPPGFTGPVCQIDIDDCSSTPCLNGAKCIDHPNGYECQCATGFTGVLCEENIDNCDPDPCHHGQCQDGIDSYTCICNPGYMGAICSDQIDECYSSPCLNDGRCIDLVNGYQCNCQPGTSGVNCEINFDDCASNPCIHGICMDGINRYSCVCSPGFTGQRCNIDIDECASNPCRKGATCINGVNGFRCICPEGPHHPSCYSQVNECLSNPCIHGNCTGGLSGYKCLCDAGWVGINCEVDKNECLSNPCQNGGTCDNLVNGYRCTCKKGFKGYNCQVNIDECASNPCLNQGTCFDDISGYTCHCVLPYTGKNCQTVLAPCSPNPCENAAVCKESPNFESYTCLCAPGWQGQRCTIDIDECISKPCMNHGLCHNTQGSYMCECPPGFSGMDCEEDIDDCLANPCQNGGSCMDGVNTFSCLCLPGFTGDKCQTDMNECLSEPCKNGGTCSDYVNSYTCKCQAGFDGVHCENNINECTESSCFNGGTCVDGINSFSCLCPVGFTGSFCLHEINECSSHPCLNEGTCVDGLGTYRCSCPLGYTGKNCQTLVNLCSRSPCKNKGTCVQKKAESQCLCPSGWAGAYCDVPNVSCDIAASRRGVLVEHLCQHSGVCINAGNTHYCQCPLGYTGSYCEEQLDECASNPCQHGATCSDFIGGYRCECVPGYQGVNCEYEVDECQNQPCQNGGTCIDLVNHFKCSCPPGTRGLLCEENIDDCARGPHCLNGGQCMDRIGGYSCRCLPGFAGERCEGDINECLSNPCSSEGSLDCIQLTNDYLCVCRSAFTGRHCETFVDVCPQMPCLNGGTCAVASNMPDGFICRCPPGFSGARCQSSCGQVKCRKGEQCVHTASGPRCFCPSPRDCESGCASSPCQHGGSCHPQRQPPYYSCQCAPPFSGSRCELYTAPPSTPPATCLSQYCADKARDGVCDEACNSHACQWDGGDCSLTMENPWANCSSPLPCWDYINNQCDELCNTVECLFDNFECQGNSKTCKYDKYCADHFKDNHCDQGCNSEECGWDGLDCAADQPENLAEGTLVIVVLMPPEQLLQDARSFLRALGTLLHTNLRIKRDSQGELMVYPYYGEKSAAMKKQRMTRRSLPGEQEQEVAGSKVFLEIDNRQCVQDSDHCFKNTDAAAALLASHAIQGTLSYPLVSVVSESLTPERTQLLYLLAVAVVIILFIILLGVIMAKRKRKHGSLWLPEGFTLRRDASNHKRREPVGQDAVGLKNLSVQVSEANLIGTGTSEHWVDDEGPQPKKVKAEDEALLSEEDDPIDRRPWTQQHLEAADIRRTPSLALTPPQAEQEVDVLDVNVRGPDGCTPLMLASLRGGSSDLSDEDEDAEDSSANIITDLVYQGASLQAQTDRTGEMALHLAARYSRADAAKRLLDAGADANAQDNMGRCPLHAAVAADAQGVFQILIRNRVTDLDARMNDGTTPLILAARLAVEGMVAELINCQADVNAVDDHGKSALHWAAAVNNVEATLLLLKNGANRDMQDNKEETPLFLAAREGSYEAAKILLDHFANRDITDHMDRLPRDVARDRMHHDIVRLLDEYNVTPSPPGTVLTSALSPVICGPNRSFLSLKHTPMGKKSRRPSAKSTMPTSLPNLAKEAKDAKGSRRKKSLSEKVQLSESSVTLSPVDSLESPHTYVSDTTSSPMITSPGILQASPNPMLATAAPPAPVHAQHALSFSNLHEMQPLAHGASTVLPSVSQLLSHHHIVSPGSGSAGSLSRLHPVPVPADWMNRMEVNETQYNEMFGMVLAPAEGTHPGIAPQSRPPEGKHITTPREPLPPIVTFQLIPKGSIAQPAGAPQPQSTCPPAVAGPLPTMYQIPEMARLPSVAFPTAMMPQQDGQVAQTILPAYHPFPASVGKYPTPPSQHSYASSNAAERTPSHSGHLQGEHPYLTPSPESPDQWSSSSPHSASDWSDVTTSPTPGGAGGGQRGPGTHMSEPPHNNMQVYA
Pro-neuregulin-1, membrane-bound isoform (Homo sapiens), sequence (Q02297 whole entry, looked up, the tested form may be a part, canonical isoform): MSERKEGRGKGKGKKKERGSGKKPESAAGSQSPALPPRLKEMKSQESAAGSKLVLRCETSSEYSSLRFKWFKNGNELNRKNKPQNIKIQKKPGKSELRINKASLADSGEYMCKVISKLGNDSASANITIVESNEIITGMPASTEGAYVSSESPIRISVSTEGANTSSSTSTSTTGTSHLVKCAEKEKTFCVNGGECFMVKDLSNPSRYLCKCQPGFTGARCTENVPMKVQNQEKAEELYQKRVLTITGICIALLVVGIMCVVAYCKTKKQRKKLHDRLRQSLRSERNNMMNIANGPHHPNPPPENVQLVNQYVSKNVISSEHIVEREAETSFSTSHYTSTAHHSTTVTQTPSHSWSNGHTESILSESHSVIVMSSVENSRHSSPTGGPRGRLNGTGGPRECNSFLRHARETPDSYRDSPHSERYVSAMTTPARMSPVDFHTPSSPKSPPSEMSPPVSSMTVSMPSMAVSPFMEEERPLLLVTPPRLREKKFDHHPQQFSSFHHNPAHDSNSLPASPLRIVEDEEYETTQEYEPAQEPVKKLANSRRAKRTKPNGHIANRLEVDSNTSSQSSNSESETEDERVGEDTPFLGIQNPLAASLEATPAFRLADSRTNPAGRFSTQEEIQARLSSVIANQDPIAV
Torsin-1A-interacting protein 2 (Homo sapiens), sequence (Q8NFQ8 whole entry, looked up): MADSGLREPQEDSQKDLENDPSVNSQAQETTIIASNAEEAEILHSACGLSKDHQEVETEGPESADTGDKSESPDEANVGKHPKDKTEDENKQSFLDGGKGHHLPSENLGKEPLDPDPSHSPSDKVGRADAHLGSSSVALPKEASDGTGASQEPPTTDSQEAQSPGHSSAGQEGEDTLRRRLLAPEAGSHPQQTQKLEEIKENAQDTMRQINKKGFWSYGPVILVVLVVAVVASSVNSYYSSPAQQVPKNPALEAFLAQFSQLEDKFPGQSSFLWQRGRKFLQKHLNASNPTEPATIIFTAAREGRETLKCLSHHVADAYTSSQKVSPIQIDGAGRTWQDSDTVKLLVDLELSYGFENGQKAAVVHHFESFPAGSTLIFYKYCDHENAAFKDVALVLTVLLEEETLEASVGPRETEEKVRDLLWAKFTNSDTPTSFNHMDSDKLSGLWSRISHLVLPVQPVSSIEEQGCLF

`CC(C)N1C(=O)c2ccccc2[C@](C)(C(=O)NCCN2CCOCC2)[C@@H]1c1ccc(CO)cc1`: the composite z-score in test [1] is 0.755; in test [2] it was 0.779; in test [3] it was -0.104; in test [4], -1.08; in [5], -0.879; in test [6], 1.76. In addition, the composite z-score in test [7] was 0.728; in test [9] it was -0.527; in test [10], -0.306; in test [11] it was 1.2; in test [15], 2.37; in test [17], 0.0971. For the same compound, the composite z-score is 0.495 in [18], 0.1 in [19] and -0.0152 in test [20]. For the same compound, the z-score in [8] was 0.185 (inactive); in [12] it was 0.608 (inactive); in test [13] it was 0.516 (inactive); in test [14], 0.511 (inactive); in [16] it was -0.487 (inactive).
Regarding `[N-]=[N+]=Nc1ccccc1[C@@H]1OC(c2ccc(OCCCO)cc2)=N[C@]1(CCS(=O)(=O)c1ccccc1)C(N)=O`, the composite z-score was 0.109 in [1]; -0.0445 in [2]; 0.29 in test [3]; 0.829 in test [4]; 1.58 in test [5]; 1.63 in test [6]. The composite z-score in test [7] is 1.23; in [9], 2.08; in test [10], -0.213; in test [11], 1.55; in [15], 3.64; in [17] it was 0.588. In addition, the composite z-score amounted to 0.561 in test [18], 0.91 in [19] and 0.122 in test [20]. Also, the z-score in [8] was 1.14 (inactive); in [12], 0.193 (inactive); in test [13], -1.36 (inactive); in [14] it was 0.199 (inactive); in test [16], 0.743 (inactive).
`C=CCOC(=O)[C@H]1[C@@H]2C(=O)O[C@@H](c3ccccc3)[C@@H](c3ccccc3)N2[C@@H](c2ccc(OCCOC(=O)[C@H]3C[C@H]4C(=O)N[C@@H](CCCCNC(C)=O)C(=O)N4[C@H]3c3ccc(O)cc3)cc2)[C@]12C(=O)Nc1ccc(I)cc12`: the composite z-score in test [1] is -0.37; in test [2], 0.517; in test [3], 0.0126; in test [4], 0.169; in [5], 0.791; in test [6], 0.349. In addition, the composite z-score in test [7] is 1.14; in test [9], 1.3; in test [10], 0.312; in [11], 1.57; in test [15], 1.81; in test [17], -0.0566. For the same compound, the composite z-score was 1.5 in [18], 1.07 in test [19] and -0.0088 in [20]. Moreover, the z-score in test [8] is 0.136 (inactive); in [12] it was 1.12 (inactive); in [13], -2.33 (inactive); in test [14] it was 1.75 (inactive); in [16] it was -2.07 (inactive).
With `O=C1O[C@@H](c2ccccc2)[C@@H](c2ccccc2)N2[C@@H](c3ccccc3OCCO)[C@]3(C(=O)Nc4ccc(C#CC5=CCCCC5)cc43)[C@@H](C(=O)N3CCCCCCC3)[C@H]12`, the composite z-score in test [1] amounted to 3.71; in test [2] it was 2.23; in [3], 0.978; in test [4], 1.14; in test [5], 1.65; in test [6], 2.07. For the same compound, the composite z-score in test [7] was 1.07; in [9], 3.59; in [10], 3.84; in test [11], 1.53; in test [15] it was 4.38; in test [17], 1.74. The composite z-score in [18] was found to be 1.88; in test [19], 1.02; in test [20] it was 1.34. The z-score is -0.27 (inactive) in test [8]; 1.1 (inactive) in test [12]; -0.354 (inactive) in test [13]; 2.02 (inactive) in [14]; -0.641 (inactive) in test [16].
For `O=C(CS)NCCCCCCNC(=O)[C@@H]1C[C@@H]2C(=O)N[C@@H](Cc3ccccc3)C(=O)N2[C@@H]1c1cccc(OCCO)c1`, the composite z-score in [1] was 0.0549; in test [2] it was 0.94; in [3], 0.0589; in test [4], 0.956; in test [5], 1.08; in test [6] it was 0.659. The composite z-score was 1.23 in test [7]; 0.616 in test [9]; -0.0994 in test [10]; 1.54 in [11]; 2.92 in test [15]; 0.0747 in test [17]. Further, the composite z-score in test [18] came to 0.988; in [19] it was 1.04; in test [20], 0.122. The z-score in [8] was 3.09 (inactive); in [12], -0.485 (inactive); in test [13], 0.279 (inactive); in [14] it was 0.211 (inactive); in test [16], -1.21 (inactive).
